Measurements taken from PubChem BioAssay AID1159580 (chemical genetic matrix, 2015).
The whole screen tested about 5,500 compounds, of which about 2,000 (36%) were called active. Another 18% or so got no clear call; they are omitted. Rule as the data show it: active = normalized growth mostly below about 0.91 (no sharp cut-off); inconclusive = no clear call, values can overlap the other calls; inactive = mostly above about 0.92. This is one part of the list.

Assay: chemical genetic growth profiling, strain panel (AID 1159580);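 also: tested at 20 µM; growth read once vehicle control cultures reached saturation at 30 °C; 1 = growth at the plate median or of vehicle wells; lower values mean less growth of the strain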
Conditions: S. cerevisiae deletion strains, growth OD

Measured: normalized growth

C[C@]12C=CC(=O)C=C1CC[C@@H]1C2=CC[C@]2(C)[C@@H](C(=O)CN3CCN(c4cc(N5CCCC5)nc(N5CCCC5)n4)CC3)CC[C@@H]12
inactive: locus YAL013W, strain DEP1, hits give low values 0.97 | locus YAL040C, strain CLN3, hits give low values 0.998 | locus YCL061C, strain MRC1 (second series), hits give low values 0.976 | locus YDR363W, strain ESC2, hits give low values 0.964 | locus YER002W, strain NOP16, hits give low values 1.01 | locus YGR078C, strain PAC10, hits give low values 0.995 | locus YMR263W, strain SAP30, hits give low values 0.993 | locus YMR307W, strain GAS1, hits give low values 0.998 | locus YNL128W, strain TEP1, hits give low values 1.03 | locus YNL175C, strain NOP13, hits give low values 1.02 | locus YNL197C, strain WHI3, hits give low values 1.04 | locus YNL224C, strain SQS1, hits give low values 1.01 | locus YOR083W, strain WHI5 (second series), hits give low values 1.01
